This passage reports binding signal results from paper PMC11006913.

What all share (assay): PBM; 200 nM protein, PBS
What all share (details): dsDNA, one strand shown

Assay [1] has as its target SHOX (Homo sapiens, UniProt O15266 103-189).
Assay [2] has as its target NKX3-2 (Homo sapiens, UniProt P78367 192-278, P234S).
In assay [3] the target is NKX3-2 (Homo sapiens, UniProt P78367 192-278).
Assay [4] addresses SHOX (Homo sapiens, UniProt O15266 103-189, R173C).
For assay [5], the target named is PROP1 (Homo sapiens, UniProt O75360 56-141).
Chain of PROP1 (Homo sapiens, UniProt O75360 56-141) (O75360 56-141): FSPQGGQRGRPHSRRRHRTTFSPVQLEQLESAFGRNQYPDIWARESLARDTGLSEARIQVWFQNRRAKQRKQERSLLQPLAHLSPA
The target of assay [6] is PROP1 (Homo sapiens, UniProt O75360 56-141, R99H).
Chain of PROP1 (Homo sapiens, UniProt O75360 56-141, R99H) (O75360 56-141 R99H): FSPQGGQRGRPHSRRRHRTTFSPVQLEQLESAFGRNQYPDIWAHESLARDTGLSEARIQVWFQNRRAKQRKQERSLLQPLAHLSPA
The target in assay [7] is PROP1 (Homo sapiens, UniProt O75360 56-141, F88S).
Chain of PROP1 (Homo sapiens, UniProt O75360 56-141, F88S) (O75360 56-141 F88S): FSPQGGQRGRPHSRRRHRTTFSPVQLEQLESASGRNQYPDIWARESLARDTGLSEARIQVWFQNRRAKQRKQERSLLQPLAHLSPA
Assay [8] has as its target T1, NKX2-4 (Homo sapiens, UniProt Q9H2Z4 175-261, P217L).
T1 sequence: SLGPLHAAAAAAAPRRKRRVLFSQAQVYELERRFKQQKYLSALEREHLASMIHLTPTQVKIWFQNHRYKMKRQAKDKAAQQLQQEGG

For assay [9], the target named is T2, NKX2-4 (Homo sapiens, UniProt Q9H2Z4 175-261).
T2 sequence: T1 sequence with L43P

In assay [10] the target is T3, NKX2-4 (Homo sapiens, UniProt Q9H2Z4 175-261, R246Q).
T3 sequence: T1 sequence with L43P, R72Q

For assay [11], the target named is T4, PAX4 (Homo sapiens, UniProt O43316 9-242, R200K).
T4 sequence: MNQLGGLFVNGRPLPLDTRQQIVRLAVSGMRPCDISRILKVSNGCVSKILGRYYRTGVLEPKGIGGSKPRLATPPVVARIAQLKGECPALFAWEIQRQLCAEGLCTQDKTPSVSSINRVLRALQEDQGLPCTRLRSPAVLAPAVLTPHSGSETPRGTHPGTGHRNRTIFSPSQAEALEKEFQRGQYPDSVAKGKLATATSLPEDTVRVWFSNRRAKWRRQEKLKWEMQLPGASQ

The target of assay [12] is T5, PAX4 (Homo sapiens, UniProt O43316 9-242).
T5 sequence: T4 sequence with K192R

In assay [13] the target is T6, PAX4 (Homo sapiens, UniProt O43316 9-242, R200Q).
T6 sequence: T4 sequence with K192Q

Assay [14] concerns the target T7, PAX4 (Homo sapiens, UniProt O43316 9-242, F177V).
T7 sequence: T4 sequence with F169V, K192R

Assay [15] deals with ALX3 (Homo sapiens, UniProt O95076 139-225).
Chain of ALX3 (Homo sapiens, UniProt O95076 139-225) (O95076 139-225): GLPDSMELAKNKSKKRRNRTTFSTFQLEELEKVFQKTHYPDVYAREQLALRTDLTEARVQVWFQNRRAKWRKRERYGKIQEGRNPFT
The target in assay [16] is T8, PAX4 (Homo sapiens, UniProt O43316 9-242, F177Y).
T8 sequence: T4 sequence with F169Y, K192R

The target in assay [17] is ALX3 (Homo sapiens, UniProt O95076 139-225, L168Q).
Chain of ALX3 (Homo sapiens, UniProt O95076 139-225, L168Q) (O95076 139-225 L168Q): as the sequence (O95076 139-225) above, with L30Q counted along it
Assay [18] deals with ALX3 (Homo sapiens, UniProt O95076 139-225, L168V).
Chain of ALX3 (Homo sapiens, UniProt O95076 139-225, L168V) (O95076 139-225 L168V): as the sequence (O95076 139-225) above, with L30V counted along it
Assay [19] addresses T9, PAX4 (Homo sapiens, UniProt O43316 9-242, R227W).
T9 sequence: T4 sequence with K192R, R219W

Assay [20] concerns the target HOXB6 (Homo sapiens, UniProt P17509 132-218, K202E).
Assay [21] deals with HOXD13 (Homo sapiens, UniProt P35453 263-343, T313R).
Chain of HOXD13 (P35453 263-343 T313R): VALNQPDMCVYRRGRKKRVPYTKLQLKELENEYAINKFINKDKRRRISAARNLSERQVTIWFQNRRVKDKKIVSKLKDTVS
Assay [22] concerns the target HESX1 (Homo sapiens, UniProt Q9UBX0 95-180, R109Q).
Assay [23] addresses HESX1 (Homo sapiens, UniProt Q9UBX0 95-180, F115L).
Assay [24] deals with HOXB6 (Homo sapiens, UniProt P17509 132-218).
Chain of HOXB6 (Homo sapiens, UniProt P17509 132-218) (P17509 132-218): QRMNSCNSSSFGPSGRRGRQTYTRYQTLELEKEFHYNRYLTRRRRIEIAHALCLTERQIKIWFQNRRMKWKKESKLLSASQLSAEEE
Assay [25] deals with PRRX1 (Homo sapiens, UniProt P54821 80-166, F113S).
Chain of PRRX1 (Homo sapiens, UniProt P54821 80-166, F113S) (P54821 80-166 F113S): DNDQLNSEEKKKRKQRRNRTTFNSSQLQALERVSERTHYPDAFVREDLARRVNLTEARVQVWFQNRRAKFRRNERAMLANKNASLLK
In assay [26] the target is PRRX1 (Homo sapiens, UniProt P54821 80-166).
Chain of PRRX1 (Homo sapiens, UniProt P54821 80-166) (P54821 80-166): as the sequence (P54821 80-166 F113S) above, with S34F counted along it
For assay [27], the target named is MSX2 (Homo sapiens, UniProt P35548 130-214).
Chain of MSX2 (Homo sapiens, UniProt P35548 130-214) (P35548 130-214): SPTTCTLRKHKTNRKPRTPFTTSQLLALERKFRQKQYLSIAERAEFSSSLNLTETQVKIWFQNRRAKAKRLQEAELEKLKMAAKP
Assay [28] concerns the target MSX2 (Homo sapiens, UniProt P35548 130-214, F161Y).

Numbering of substitutions follows the chain as printed.

Chain of NKX3-2 (Homo sapiens, UniProt P78367 192-278) (P78367 192-278): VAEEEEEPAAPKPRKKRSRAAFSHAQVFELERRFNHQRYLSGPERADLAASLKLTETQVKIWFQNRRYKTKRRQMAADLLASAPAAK
Chain of NKX3-2 (Homo sapiens, UniProt P78367 192-278, P234S) (P78367 192-278 P234S): as the sequence (P78367 192-278) above, with P43S counted along it
Chain of SHOX (Homo sapiens, UniProt O15266 103-189, R173C) (O15266 103-189 R173C): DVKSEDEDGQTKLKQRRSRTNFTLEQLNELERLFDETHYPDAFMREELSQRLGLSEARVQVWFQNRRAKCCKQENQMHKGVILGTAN
Chain of SHOX (Homo sapiens, UniProt O15266 103-189) (O15266 103-189): as the sequence (O15266 103-189 R173C) above, with C71R counted along it
Chain of HOXB6 (Homo sapiens, UniProt P17509 132-218, K202E) (P17509 132-218 K202E): as the sequence (P17509 132-218) above, with K71E counted along it
Chain of MSX2 (Homo sapiens, UniProt P35548 130-214, F161Y) (P35548 130-214 F161Y): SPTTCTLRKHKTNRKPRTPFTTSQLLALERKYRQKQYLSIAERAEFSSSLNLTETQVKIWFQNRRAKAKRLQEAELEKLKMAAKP
Chain of HESX1 (Homo sapiens, UniProt Q9UBX0 95-180, R109Q) (Q9UBX0 95-180 R109Q): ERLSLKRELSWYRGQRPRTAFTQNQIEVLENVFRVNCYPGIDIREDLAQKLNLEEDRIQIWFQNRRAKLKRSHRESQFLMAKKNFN
Chain of HESX1 (Homo sapiens, UniProt Q9UBX0 95-180, F115L) (Q9UBX0 95-180 F115L): as the sequence (Q9UBX0 95-180 R109Q) above, with Q15R, F21L counted along it

Regarding ATTACCTA, the binding signal is 9.59 upbm affinity estimate (log intensity, higher = more binding, comparable within an allelic series) in assay [1]; 11.2 upbm affinity estimate (log intensity, higher = more binding, comparable within an allelic series) in [2]; 11.2 upbm affinity estimate (log intensity, higher = more binding, comparable within an allelic series) in [3].
Regarding CCGGGAAA, the binding signal in assay [1] is 7.25 upbm affinity estimate (log intensity, higher = more binding, comparable within an allelic series); in assay [4] it was 7.26 upbm affinity estimate (log intensity, higher = more binding, comparable within an allelic series).
Turning to CCAGGGCG, the binding signal in [1] is 7.04 upbm affinity estimate (log intensity, higher = more binding, comparable within an allelic series); in assay [4] it was 7.02 upbm affinity estimate (log intensity, higher = more binding, comparable within an allelic series); in assay [5], 6.67 upbm affinity estimate (log intensity, higher = more binding, comparable within an allelic series); in [6], 6.55 upbm affinity estimate (log intensity, higher = more binding, comparable within an allelic series); in [7], 6.42 upbm affinity estimate (log intensity, higher = more binding, comparable within an allelic series); in assay [2], 10.3 upbm affinity estimate (log intensity, higher = more binding, comparable within an allelic series). In addition, in [3], the binding signal was 10.2 upbm affinity estimate (log intensity, higher = more binding, comparable within an allelic series).
Consider CCCGGGGC, for which the binding signal was 7.23 upbm affinity estimate (log intensity, higher = more binding, comparable within an allelic series) in assay [1] and 7.07 upbm affinity estimate (log intensity, higher = more binding, comparable within an allelic series) in assay [4].
On to CACCGGGG, for which the binding signal in [1] was 7.32 upbm affinity estimate (log intensity, higher = more binding, comparable within an allelic series); in assay [4], 7.13 upbm affinity estimate (log intensity, higher = more binding, comparable within an allelic series); in [5], 6.79 upbm affinity estimate (log intensity, higher = more binding, comparable within an allelic series); in [6], 6.87 upbm affinity estimate (log intensity, higher = more binding, comparable within an allelic series); in assay [7], 6.47 upbm affinity estimate (log intensity, higher = more binding, comparable within an allelic series).
As to GCATTACC, the binding signal in assay [1] was 8.63 upbm affinity estimate (log intensity, higher = more binding, comparable within an allelic series); in assay [4], 7.62 upbm affinity estimate (log intensity, higher = more binding, comparable within an allelic series).
CTTGGCCC: the binding signal in assay [1] is 7.14 upbm affinity estimate (log intensity, higher = more binding, comparable within an allelic series); in assay [4], 7.2 upbm affinity estimate (log intensity, higher = more binding, comparable within an allelic series).
As for CCACCTCG, the binding signal in assay [1] was 7.13 upbm affinity estimate (log intensity, higher = more binding, comparable within an allelic series); in assay [4] it was 7.18 upbm affinity estimate (log intensity, higher = more binding, comparable within an allelic series).
GCCGGGGA: the binding signal in [1] is 7.02 upbm affinity estimate (log intensity, higher = more binding, comparable within an allelic series); in assay [4] it was 7.11 upbm affinity estimate (log intensity, higher = more binding, comparable within an allelic series).
Turning to CCTTTCCC, the binding signal in assay [1] was 7.21 upbm affinity estimate (log intensity, higher = more binding, comparable within an allelic series); in [4], 7.11 upbm affinity estimate (log intensity, higher = more binding, comparable within an allelic series); in assay [5] it was 6.78 upbm affinity estimate (log intensity, higher = more binding, comparable within an allelic series); in assay [6] it was 6.87 upbm affinity estimate (log intensity, higher = more binding, comparable within an allelic series); in assay [7] it was 6.77 upbm affinity estimate (log intensity, higher = more binding, comparable within an allelic series).
TCGCGCGA: the binding signal in assay [1] is 7.38 upbm affinity estimate (log intensity, higher = more binding, comparable within an allelic series); in assay [4], 7.28 upbm affinity estimate (log intensity, higher = more binding, comparable within an allelic series).
Take GCGTTAAA: the binding signal in assay [1] was 8.14 upbm affinity estimate (log intensity, higher = more binding, comparable within an allelic series); in [4], 7.56 upbm affinity estimate (log intensity, higher = more binding, comparable within an allelic series).
As to GCCCGGGC, the binding signal in assay [8] is 8.34 upbm affinity estimate (log intensity, higher = more binding, comparable within an allelic series); in assay [9], 8.35 upbm affinity estimate (log intensity, higher = more binding, comparable within an allelic series); in assay [10], 8.33 upbm affinity estimate (log intensity, higher = more binding, comparable within an allelic series); in [2] it was 9.95 upbm affinity estimate (log intensity, higher = more binding, comparable within an allelic series); in [3], 9.83 upbm affinity estimate (log intensity, higher = more binding, comparable within an allelic series).
As to GCAGCTGC, the binding signal was 8.99 upbm affinity estimate (log intensity, higher = more binding, comparable within an allelic series) in assay [11]; 9.1 upbm affinity estimate (log intensity, higher = more binding, comparable within an allelic series) in [12]; 9.09 upbm affinity estimate (log intensity, higher = more binding, comparable within an allelic series) in assay [13]; 9.27 upbm affinity estimate (log intensity, higher = more binding, comparable within an allelic series) in assay [14]; 7.63 upbm affinity estimate (log intensity, higher = more binding, comparable within an allelic series) in [15]; 9.13 upbm affinity estimate (log intensity, higher = more binding, comparable within an allelic series) in assay [16]. Besides, the binding signal is 7.75 upbm affinity estimate (log intensity, higher = more binding, comparable within an allelic series) in assay [17]; 7.78 upbm affinity estimate (log intensity, higher = more binding, comparable within an allelic series) in assay [18]; 9.34 upbm affinity estimate (log intensity, higher = more binding, comparable within an allelic series) in assay [19].
With ATATTAAT, the binding signal in assay [11] is 11.7 upbm affinity estimate (log intensity, higher = more binding, comparable within an allelic series); in assay [12] it was 12.1 upbm affinity estimate (log intensity, higher = more binding, comparable within an allelic series); in assay [20], 10.1 upbm affinity estimate (log intensity, higher = more binding, comparable within an allelic series); in assay [21], 10.8 upbm affinity estimate (log intensity, higher = more binding, comparable within an allelic series); in assay [13], 11.9 upbm affinity estimate (log intensity, higher = more binding, comparable within an allelic series); in assay [14], 10.7 upbm affinity estimate (log intensity, higher = more binding, comparable within an allelic series). Besides, the binding signal in assay [16] is 11 upbm affinity estimate (log intensity, higher = more binding, comparable within an allelic series); in assay [22] it was 8.59 upbm affinity estimate (log intensity, higher = more binding, comparable within an allelic series); in [23], 8.13 upbm affinity estimate (log intensity, higher = more binding, comparable within an allelic series); in [19] it was 11 upbm affinity estimate (log intensity, higher = more binding, comparable within an allelic series); in assay [24] it was 11.8 upbm affinity estimate (log intensity, higher = more binding, comparable within an allelic series).
Consider GGGGCTCA, for which the binding signal in assay [25] was 9.31 upbm affinity estimate (log intensity, higher = more binding, comparable within an allelic series); in assay [26] it was 9.52 upbm affinity estimate (log intensity, higher = more binding, comparable within an allelic series).
As for CCCGTCCC, the binding signal in assay [25] was 9.36 upbm affinity estimate (log intensity, higher = more binding, comparable within an allelic series); in assay [26], 9.4 upbm affinity estimate (log intensity, higher = more binding, comparable within an allelic series).
Turning to CCAGATTA, the binding signal in assay [20] is 9.66 upbm affinity estimate (log intensity, higher = more binding, comparable within an allelic series); in assay [27], 11.3 upbm affinity estimate (log intensity, higher = more binding, comparable within an allelic series); in [28], 11.1 upbm affinity estimate (log intensity, higher = more binding, comparable within an allelic series); in assay [24] it was 10.3 upbm affinity estimate (log intensity, higher = more binding, comparable within an allelic series).
